# In paper PMC7862700, “An all-to-all approach to the identification of sequence-specific readers for epigenetic DNA modifications on cytosine”:
# Tests used:
# Experiment in all cases: DAPPL (digital affinity profiling via proximity ligation, sequencing); 10 mM Tris-HCl pH 7.5, 50 mM NaCl, 1 mM DTT, 4% glycerol, room temperature, 30 min; GST-TFs on glutathione beads, 16-mer random dsDNA library, 0.1% formaldehyde crosslink after washing; high values mean tight binding
# Conditions in all cases: protein: recombinant; tags: N-terminal GST; dsDNA, one strand shown
# ELF4 = ELF4 (Homo sapiens, UniProt Q99607 1-663)
# How it was run: (§1)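 Pools were built from human transcription factors expressed in yeast as GST fusions, captured on glutathione beads and DNA-barcoded, along with a tag-only sample. Incubation with 200 nmole of a 16-mer random double-stranded DNA library lasted 30 min at room temperature in Tris/NaCl/DTT/glycerol buffer, and was followed by washing, 0.1% formaldehyde crosslinking, proximity ligation, PCR amplification and Illumina NextSeq500 sequencing. Binding signal is the quotient of each hexamer's read frequency for a factor and its frequency for the tag-only sample.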
# ETV2 = biological target: T1, ETV2 (Homo sapiens, UniProt O00321 1-342)
# T1 sequence: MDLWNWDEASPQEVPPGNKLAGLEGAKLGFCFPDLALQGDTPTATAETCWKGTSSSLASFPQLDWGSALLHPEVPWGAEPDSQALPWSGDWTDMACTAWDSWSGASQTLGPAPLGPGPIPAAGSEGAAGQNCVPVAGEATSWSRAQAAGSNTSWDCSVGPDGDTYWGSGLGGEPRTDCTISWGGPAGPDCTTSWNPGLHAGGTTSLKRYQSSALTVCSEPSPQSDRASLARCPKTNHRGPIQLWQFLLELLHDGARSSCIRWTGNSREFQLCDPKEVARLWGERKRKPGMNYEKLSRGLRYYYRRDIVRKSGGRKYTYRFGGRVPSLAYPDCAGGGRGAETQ
# How it was run: as §1
# ELF3 = biological target: T2, ELF3 (Homo sapiens, UniProt P78545 1-371)
# T2 sequence: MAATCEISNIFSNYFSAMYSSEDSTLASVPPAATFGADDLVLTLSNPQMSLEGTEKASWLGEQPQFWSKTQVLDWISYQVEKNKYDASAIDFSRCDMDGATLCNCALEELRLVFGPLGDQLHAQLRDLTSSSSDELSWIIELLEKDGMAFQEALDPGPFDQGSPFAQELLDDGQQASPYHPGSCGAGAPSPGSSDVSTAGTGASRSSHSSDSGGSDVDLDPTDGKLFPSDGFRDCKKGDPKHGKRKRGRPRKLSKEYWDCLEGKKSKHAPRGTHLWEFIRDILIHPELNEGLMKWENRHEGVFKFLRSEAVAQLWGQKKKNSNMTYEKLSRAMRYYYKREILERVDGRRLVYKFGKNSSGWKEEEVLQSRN
# How it was run: as §1
# ETV1 = ETV1 (Homo sapiens, UniProt P50549 1-477)
# How it was run: as §1
# ERF = biological target: T3, ERF (Homo sapiens, UniProt P50548 1-548)
# T3 sequence: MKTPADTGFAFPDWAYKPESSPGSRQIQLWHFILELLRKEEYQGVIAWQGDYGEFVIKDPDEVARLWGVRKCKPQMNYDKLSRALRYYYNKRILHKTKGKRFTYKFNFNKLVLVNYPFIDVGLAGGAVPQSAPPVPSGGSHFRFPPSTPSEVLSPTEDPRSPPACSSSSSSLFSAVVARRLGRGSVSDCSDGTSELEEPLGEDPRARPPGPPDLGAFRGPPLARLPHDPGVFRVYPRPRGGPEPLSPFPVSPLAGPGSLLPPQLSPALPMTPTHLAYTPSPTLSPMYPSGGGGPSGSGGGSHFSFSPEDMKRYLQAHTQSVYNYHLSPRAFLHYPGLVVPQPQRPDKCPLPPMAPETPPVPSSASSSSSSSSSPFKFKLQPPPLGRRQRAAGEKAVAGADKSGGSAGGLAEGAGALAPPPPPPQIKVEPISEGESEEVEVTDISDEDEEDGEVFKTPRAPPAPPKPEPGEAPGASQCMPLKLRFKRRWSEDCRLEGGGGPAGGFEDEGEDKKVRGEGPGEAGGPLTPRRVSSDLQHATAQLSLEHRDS
# How it was run: as §1
# ETV3L = biological target: T4, ETV3L (Homo sapiens, UniProt Q6ZN32 1-361)
# T4 sequence: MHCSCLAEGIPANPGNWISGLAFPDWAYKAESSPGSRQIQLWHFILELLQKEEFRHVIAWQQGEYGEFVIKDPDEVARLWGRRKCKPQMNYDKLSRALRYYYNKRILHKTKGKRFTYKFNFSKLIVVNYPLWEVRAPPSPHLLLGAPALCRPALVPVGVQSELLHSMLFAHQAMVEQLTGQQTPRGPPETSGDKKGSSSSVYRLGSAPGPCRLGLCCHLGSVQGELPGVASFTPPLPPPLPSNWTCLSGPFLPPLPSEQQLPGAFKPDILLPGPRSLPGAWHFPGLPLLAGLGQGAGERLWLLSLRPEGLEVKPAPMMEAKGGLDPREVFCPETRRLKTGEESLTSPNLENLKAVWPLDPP
# How it was run: as §1
# ETS2 = biological target: T5, ETS2 (Homo sapiens, UniProt P15036 1-469)
# T5 sequence: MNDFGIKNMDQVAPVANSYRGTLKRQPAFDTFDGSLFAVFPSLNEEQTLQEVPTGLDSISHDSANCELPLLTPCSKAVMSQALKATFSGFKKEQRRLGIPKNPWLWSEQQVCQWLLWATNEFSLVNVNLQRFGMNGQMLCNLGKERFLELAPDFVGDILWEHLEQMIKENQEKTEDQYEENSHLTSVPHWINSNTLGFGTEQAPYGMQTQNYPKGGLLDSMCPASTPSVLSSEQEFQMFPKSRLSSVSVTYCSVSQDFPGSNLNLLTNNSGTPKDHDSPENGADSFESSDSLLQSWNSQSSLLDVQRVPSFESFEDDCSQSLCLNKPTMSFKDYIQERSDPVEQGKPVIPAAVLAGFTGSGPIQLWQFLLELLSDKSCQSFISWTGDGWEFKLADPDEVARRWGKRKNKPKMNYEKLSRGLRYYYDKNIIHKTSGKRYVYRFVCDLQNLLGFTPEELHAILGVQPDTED
# How it was run: as §1
# ETV7 = biological target: T6, ETV7 (Homo sapiens, UniProt Q9Y603 1-341)
# T6 sequence: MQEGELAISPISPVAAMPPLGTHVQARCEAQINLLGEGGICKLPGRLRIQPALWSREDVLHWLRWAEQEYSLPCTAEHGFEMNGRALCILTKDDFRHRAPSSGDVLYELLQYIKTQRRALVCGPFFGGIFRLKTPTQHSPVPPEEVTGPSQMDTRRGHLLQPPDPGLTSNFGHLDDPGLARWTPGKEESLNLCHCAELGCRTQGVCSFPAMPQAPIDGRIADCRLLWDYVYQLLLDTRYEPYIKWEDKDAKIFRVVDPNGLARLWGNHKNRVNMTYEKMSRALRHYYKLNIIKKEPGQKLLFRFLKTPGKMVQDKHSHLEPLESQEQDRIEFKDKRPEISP
# How it was run: as §1
# ETV3 = biological target: T7, ETV3 (Homo sapiens, UniProt P41162-2 1-143)
# T7 sequence: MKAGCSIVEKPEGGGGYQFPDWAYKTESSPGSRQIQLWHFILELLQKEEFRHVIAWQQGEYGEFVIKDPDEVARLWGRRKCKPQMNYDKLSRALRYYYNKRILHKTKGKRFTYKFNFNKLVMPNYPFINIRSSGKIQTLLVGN
# How it was run: as §1
# ETV6 = ETV6 (Homo sapiens, UniProt P41212 1-452)
# How it was run: as §1
# Sequence of ETV6 (P41212 whole entry): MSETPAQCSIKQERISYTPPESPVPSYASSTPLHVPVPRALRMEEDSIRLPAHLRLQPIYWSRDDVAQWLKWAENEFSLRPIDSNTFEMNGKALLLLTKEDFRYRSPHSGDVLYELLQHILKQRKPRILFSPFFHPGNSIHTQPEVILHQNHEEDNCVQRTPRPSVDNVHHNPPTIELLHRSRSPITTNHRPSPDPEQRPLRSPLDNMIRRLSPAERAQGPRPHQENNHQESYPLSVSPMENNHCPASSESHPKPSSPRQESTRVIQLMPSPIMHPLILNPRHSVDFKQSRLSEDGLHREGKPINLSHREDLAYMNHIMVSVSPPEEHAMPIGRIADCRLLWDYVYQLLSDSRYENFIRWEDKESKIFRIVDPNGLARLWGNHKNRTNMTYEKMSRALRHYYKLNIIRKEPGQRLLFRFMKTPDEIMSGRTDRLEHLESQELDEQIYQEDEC
# Sequence of ELF4 (Q99607 whole entry, the tested form may be a part): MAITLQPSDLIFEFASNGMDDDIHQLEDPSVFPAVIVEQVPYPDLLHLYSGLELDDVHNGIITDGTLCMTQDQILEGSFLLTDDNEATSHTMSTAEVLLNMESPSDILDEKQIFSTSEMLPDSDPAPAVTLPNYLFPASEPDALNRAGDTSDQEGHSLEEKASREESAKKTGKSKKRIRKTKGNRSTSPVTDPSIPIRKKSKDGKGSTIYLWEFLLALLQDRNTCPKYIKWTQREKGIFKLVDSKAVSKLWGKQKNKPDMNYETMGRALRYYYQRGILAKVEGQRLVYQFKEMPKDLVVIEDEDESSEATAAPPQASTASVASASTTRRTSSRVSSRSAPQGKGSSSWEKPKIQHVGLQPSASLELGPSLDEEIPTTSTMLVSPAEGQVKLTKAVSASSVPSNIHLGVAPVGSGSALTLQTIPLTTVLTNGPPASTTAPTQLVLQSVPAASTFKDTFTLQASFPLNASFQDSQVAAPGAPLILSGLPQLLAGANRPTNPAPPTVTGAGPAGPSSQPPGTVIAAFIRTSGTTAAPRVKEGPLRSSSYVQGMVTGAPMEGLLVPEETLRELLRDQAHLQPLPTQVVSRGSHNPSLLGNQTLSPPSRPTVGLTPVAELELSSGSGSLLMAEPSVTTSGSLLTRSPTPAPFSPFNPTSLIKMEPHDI
# Sequence of ETV1 (P50549 whole entry): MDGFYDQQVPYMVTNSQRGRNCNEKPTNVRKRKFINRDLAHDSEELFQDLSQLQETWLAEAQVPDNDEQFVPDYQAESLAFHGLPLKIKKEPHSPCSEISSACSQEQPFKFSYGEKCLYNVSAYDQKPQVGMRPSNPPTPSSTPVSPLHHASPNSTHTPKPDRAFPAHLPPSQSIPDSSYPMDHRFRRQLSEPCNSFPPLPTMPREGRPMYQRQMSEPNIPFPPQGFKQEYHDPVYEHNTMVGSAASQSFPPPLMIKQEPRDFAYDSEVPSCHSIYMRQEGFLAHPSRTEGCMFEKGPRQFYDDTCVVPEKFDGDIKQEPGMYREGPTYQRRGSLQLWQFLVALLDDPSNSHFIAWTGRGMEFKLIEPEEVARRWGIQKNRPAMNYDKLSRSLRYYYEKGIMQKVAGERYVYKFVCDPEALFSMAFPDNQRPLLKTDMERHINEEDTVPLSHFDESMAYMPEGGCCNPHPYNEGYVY
sequence,measurement,setting,value
GAAGTC,binding signal,ELF4,"1.08 fold enrichment (6-mer frequency, TF over GST control)"
same,binding signal,ETV2,"1.08 fold enrichment (6-mer frequency, TF over GST control)"
same,binding signal,ELF3,"1.1 fold enrichment (6-mer frequency, TF over GST control)"
same,binding signal,ETV1,"1.22 fold enrichment (6-mer frequency, TF over GST control)"
same,binding signal,ERF,"1.11 fold enrichment (6-mer frequency, TF over GST control)"
same,binding signal,ETV3L,"1.14 fold enrichment (6-mer frequency, TF over GST control)"
same,binding signal,ETS2,"1.19 fold enrichment (6-mer frequency, TF over GST control)"
same,binding signal,ETV7,"1.1 fold enrichment (6-mer frequency, TF over GST control)"
same,binding signal,ETV3,"1.21 fold enrichment (6-mer frequency, TF over GST control)"
same,binding signal,ETV6,"1.22 fold enrichment (6-mer frequency, TF over GST control)"
